Hits are enriched below; roughly 1.1% of the tested compounds scored in any of these assays.
Shn3 inh set2 = reduction of Shn3 3'UTR firefly luciferase signal, primary screen, Schnurri-3 inhibitor project, cell-based, Clone20 osteoblasts, set 2; Clone20 osteoblast Shn3 3'UTR firefly luciferase, 24 h; inhibition, % at 12.5 µM; 360,000 tested, 0.52% active; AID 588674, 2011;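 active = mean inhibition of at least 75% with every replicate also reaching 75%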
SRC1 inh = SRC1 coactivator transcriptional activity inhibitors, primary screen, cell-based, luminescence | Nuclear receptor coactivator 1 (Homo sapiens), Q15788 | HEK293 GAL4-SRC1 luciferase reporter | inhibition, % at 3.6 µM | 360,000 tested, 0.12% active;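 active = inhibition above the campaign mean plus 3 SD, with each screening campaign given its own cutoff, cut at about 60% in these data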
LRH-1 inv ag = LRH-1 (NR5A2) inverse agonists, primary screen, cell-based, luminescence, HEK293T, StAR-luciferase reporter; Nuclear receptor subfamily 5 group A member 2 (Homo sapiens), O00482; LRH-1 transfected, 24 h; inhibition, % at 3.6 µM; 360,000 tested, 0.13% active; AID 602396, 2012;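 active = inhibition above the mean inhibition of all tested compounds plus 3 SD, cut at about 73% in these data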
NCOA3 inh = SRC3 coactivator transcriptional activity inhibitors, primary screen, cell-based, luminescence; Nuclear receptor coactivator 3 (Homo sapiens), Q9Y6Q9; HEK293 GAL4-SRC3 luciferase reporter; inhibition, % at 3.6 µM; 360,000 tested, 0.17% active; AID 588352, 2011;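 active = inhibition above a per-campaign cutoff, the mean of all compounds plus 3 SD, cut at about 60% in these data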;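 note: higher means less SRC3-driven luciferase light from the GAL4 reporter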
NCOA2 inhibitor = inhibition of GAL4-SRC2 driven luciferase reporter, primary screen, SRC2 inhibitor project, cell-based, luminescence; HEK293 GAL4-SRC2 luciferase reporter; AID 651957, 2012; 370,000 tested, 0.17% active; inhibition, % at 9 µM;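 active = inhibition above the mean inhibition of all tested compounds plus 3 SD, set per campaign, cut at about 52% in these data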
Gli-Sufu block = Gli-Sufu pathway antagonists, primary screen, luciferase luminescence, Sufu-KO-LIGHT cells, uHTS | Sufu-KO-LIGHT fibroblasts, Gli luciferase reporter luminescence | 340,000 tested, 0.74% active | inhibition, % at 5 µM;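 active = inhibition above about 55%, limit read from the data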
Gli-Sufu confirm = Gli-SUFU pathway antagonists, confirmation, single concentration, luciferase luminescence, Sufu-KO-LIGHT cells. shares compounds with Gli-Sufu block. Gli luciferase reporter. inhibition, % at 5 µM. 2,500 tested, 40% active. AID 602428, 2012;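 active = mean inhibition at 5 µM reaching about 45%, limit read from the data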
SufuKO cytotox = cytotoxicity in Sufu-KO-LIGHT cells, confirmation, cytotoxicity control for Gli-SUFU antagonist project, cell-based, ATP luminescence, single concentration; shares compounds with Gli-Sufu block; cytotoxicity, % at 5 µM; 2,500 tested, 32% active;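 active = mean cytotoxicity at 5 µM above about 25%, limit read from the data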;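 note: cells exposed to compound overnight for roughly 16 to 18 hours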
Wnt3a cs = Wnt3a reporter signal inhibition, confirmation, counter-screen for Gli-SUFU antagonist project, Wnt-LIGHT cells, luminescence, single concentration; 2,500 tested, 20% active; Wnt3a-driven luciferase reporter; shares compounds with Gli-Sufu block; inhibition, % at 6.25 µM; AID 651995, 2013;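 active = mean inhibition above about 25%, limit read from the data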
Large screens that a line does not name were inactive (follow-up assays come after a bar, where shown).

COc1ccc(CNCC(O)COc2cccc3c2OC(C)(C)C3)cc1 (stereo unspecified)	Shn3 inh set2 91, Gli-Sufu block 60 | Gli-Sufu confirm 61 | SufuKO cytotox 28 | Wnt3a cs inactive
C/C(=N/NS(=O)(=O)c1ccc(C(C)C)cc1)c1ccncc1	none
CC(C)(CO)NCC(O)Cn1cc(C=O)c2ccccc21 (stereo unspecified)	none | Gli-Sufu confirm inactive | SufuKO cytotox inactive | Wnt3a cs inactive
FC(F)(F)c1cnc(Sc2nnc(-c3cccs3)n2CC2CCCO2)c(Cl)c1 (stereo unspecified)	none | Gli-Sufu confirm inactive | SufuKO cytotox inactive | Wnt3a cs inactive
Cc1c(C(=O)N2c3ccccc3Sc3ccccc32)cccc1[N+](=O)[O-]	Gli-Sufu block 96 | Gli-Sufu confirm inactive | SufuKO cytotox inactive | Wnt3a cs inactive
Cc1ccc(S(=O)(=O)NCCOc2nc(N(C)C)nc(N3CCOCC3)n2)cc1	Gli-Sufu block 95 | Gli-Sufu confirm inactive | SufuKO cytotox inactive | Wnt3a cs inactive
CCN1CCN(Cc2ccc(NC(=O)c3cc(NC(=O)c4cc(-c5ccc(OC)cc5)n[nH]4)cc(OC)c3)cc2C(F)(F)F)CC1	none
O=C(NC1CCCCN(Cc2ccc(OC(F)(F)F)cc2)C1=O)c1cccc(F)c1 (stereo unspecified)	none (no result: Shn3 inh set2, SRC1 inh, LRH-1 inv ag, NCOA3 inh, Gli-Sufu block)
Cc1cccc(C(=O)Nc2nc3ncccn3c2-c2ccc(F)cc2)c1	none (no result: Shn3 inh set2, SRC1 inh, LRH-1 inv ag, NCOA3 inh, Gli-Sufu block)
Cc1ccccc1NC(=O)Cc1c[nH]c2ccccc12	Gli-Sufu block 55 | Gli-Sufu confirm inactive | SufuKO cytotox inactive | Wnt3a cs inactive
CCc1nc(N)nc(N)c1-c1ccc(Cl)c([N+](=O)[O-])c1	none
Fc1ccc2[nH]c3c(N4CCc5ccccc5C4)ncnc3c2c1	Shn3 inh set2 87, Gli-Sufu block 77 | Gli-Sufu confirm 79 | SufuKO cytotox 34 | Wnt3a cs inactive
COc1ccc(CN2C(=O)CSCCC2(C)c2nnnn2-c2c(C)cccc2C)cc1 (stereo unspecified)	none (no result: Shn3 inh set2, SRC1 inh, LRH-1 inv ag, NCOA3 inh, Gli-Sufu block)
Cc1c(C(=O)N2CCCCCC2)c(S(=O)(=O)Nc2ccccc2F)c(C)n1C	none | Gli-Sufu confirm inactive | SufuKO cytotox inactive | Wnt3a cs inactive
CCOC(=O)C1(Cc2ccc(OC)cc2)CCN(S(C)(=O)=O)CC1	none
CCOCCCNCc1ccc(OC)cc1	none
CC12CCC(C)(c3nc4ccccc4nc31)C2(C)C	none
Cc1cccc(N/C=C/c2onc(C)c2[N+](=O)[O-])c1	none | Gli-Sufu confirm inactive | SufuKO cytotox inactive | Wnt3a cs inactive
CC(C)COc1cccc(C(=O)Nc2ccc(CN3CCOCC3)cc2)c1	none | Gli-Sufu confirm inactive | SufuKO cytotox inactive | Wnt3a cs inactive
CC(C)(C)c1ccc(C(=O)NC(=S)Nc2ccc(N3CCOCC3)cc2)cc1	Gli-Sufu block 60 | Gli-Sufu confirm 52 | SufuKO cytotox inactive | Wnt3a cs inactive
O=C(NCc1ccc2c(c1)OCO2)c1nc(Cn2cc([N+](=O)[O-])cn2)no1	none | Gli-Sufu confirm inactive | SufuKO cytotox inactive | Wnt3a cs inactive
CC(OC(=O)CCC(=O)c1ccc(Cl)s1)C(=O)NC1(C#N)CCCCC1 (stereo unspecified)	Gli-Sufu block 94 | Gli-Sufu confirm inactive | SufuKO cytotox inactive | Wnt3a cs inactive
CC(=O)c1ccc(NC(=O)NC2CCCCN(Cc3ccc(Cl)cc3)C2=O)cc1 (stereo unspecified)	none (no result: Shn3 inh set2, SRC1 inh, LRH-1 inv ag, NCOA3 inh, Gli-Sufu block)
CCOC(=O)C(NCc1ccccn1)(NC(=O)c1cccnc1)C(F)(F)F (stereo unspecified)	Gli-Sufu block 96 | Gli-Sufu confirm inactive | SufuKO cytotox inactive | Wnt3a cs inactive
CCCCC1(COC(=O)CCC(=O)O)C(=O)N(c2ccccc2)N(c2ccccc2)C1=O	none
OC(c1ccccc1)(c1ccccc1)C1CCN(CCCNc2ccccc2F)CC1	none (no result: Shn3 inh set2, SRC1 inh, LRH-1 inv ag, NCOA3 inh, Gli-Sufu block)
COC(=O)[C@H]1C[C@@]2(C)c3ccccc3N(S(=O)(=O)c3ccccc3)[C@H]2N1C(=O)CNC1CCCCC1	none (no result: Shn3 inh set2, SRC1 inh, LRH-1 inv ag, NCOA3 inh, Gli-Sufu block)
CC(C)CNC(=O)CC1Oc2ccccc2NC1=O (stereo unspecified)	none (no result: Shn3 inh set2, SRC1 inh, LRH-1 inv ag, NCOA3 inh, Gli-Sufu block)
CC(C)COc1cccc(C(=O)Nc2ccc(S(=O)(=O)N3CCOCC3)cc2)c1	none
Cc1ccc2[nH]c3c(N4CCc5ccccc5C4)ncnc3c2c1	Gli-Sufu block 73 | Gli-Sufu confirm 77 | SufuKO cytotox 38 | Wnt3a cs inactive
CCOc1ccccc1N(C)S(=O)(=O)c1ccc2c(c1)CC(C)N2C(=O)C1CC1 (stereo unspecified)	Gli-Sufu block 60 | Gli-Sufu confirm inactive | SufuKO cytotox inactive | Wnt3a cs inactive
COC(=O)[C@]12C[C@H](CC(=O)NCc3cccs3)C(=O)N(Cc3ccco3)C1=C[C@H](C1CCCC1)O[C@@H]2C	none (no result: Shn3 inh set2, SRC1 inh, LRH-1 inv ag, NCOA3 inh, Gli-Sufu block)
COc1cccc(OC[C@@H](O)CN2CCC(C(O)(c3ccccc3)c3ccccc3)CC2)c1	none (no result: Shn3 inh set2, SRC1 inh, LRH-1 inv ag, NCOA3 inh, Gli-Sufu block)
COc1ccc(N2CCN(C(C)C(=O)N3CC(C)OC(C)C3)CC2)cc1 (stereo unspecified)	none | Gli-Sufu confirm inactive | SufuKO cytotox inactive | Wnt3a cs inactive
COc1ccc(-n2c(=O)/c(=C\c3cccs3)s/c2=C(/C#N)C(=O)N2CCN(C)CC2)cc1	Gli-Sufu block 57 | Gli-Sufu confirm inactive | SufuKO cytotox inactive | Wnt3a cs inactive
COc1ccc(CNC(=O)c2sc3nc(C)c(Cl)c(C)c3c2N)cc1	none (no result: Shn3 inh set2, SRC1 inh, LRH-1 inv ag, NCOA3 inh, Gli-Sufu block)
CCOc1ccc(C(=O)Cc2ccccc2)cc1	none
COc1ccc(-n2c(COc3ccccc3)nnc2SCC(=O)Nc2ccc3c(c2)OCCO3)cc1	none (no result: Shn3 inh set2, SRC1 inh, LRH-1 inv ag, NCOA3 inh, Gli-Sufu block)
COc1cc(/C=N/NC(=O)c2ccccc2O)ccc1OC(=O)CC1SC(=O)NC1=O (stereo unspecified)	Gli-Sufu block 58 | Gli-Sufu confirm inactive | SufuKO cytotox inactive | Wnt3a cs inactive
COc1ccc(Br)cc1/C=C/C(=O)Nc1ccc2ccccc2c1	none
Cn1c(Cc2cccs2)nnc1SCC(=O)Nc1ccc2cn[nH]c2c1	none (no result: Shn3 inh set2, SRC1 inh, LRH-1 inv ag, NCOA3 inh, Gli-Sufu block)
O=C(CSc1nnc(COc2ccccc2)n1Cc1ccco1)Nc1ccc(OCc2ccccc2)cc1	none (no result: Shn3 inh set2, SRC1 inh, LRH-1 inv ag, NCOA3 inh, Gli-Sufu block)
Cc1cc(O)ccc1N/C=C/c1onc(C)c1[N+](=O)[O-]	none
